Inconclusive results are not listed. Activity calls are given as the source filed them. Calls follow the shape of the dose curve; as a rule, active = well fitted curve in the direction sought with a large enough effect in the repeat runs; inconclusive = weak or mixed curves; inactive = no such curve, though single readings can be large; an effect the other way counts as inactive or inconclusive.
Each compound was assayed against Cytochrome P450 2D6 (Homo sapiens) (UniProt P10635) (assay: Cytochrome P450 family 2 subfamily D member 6 (CYP2D6) small molecule antagonists: luciferase biochemical (cell-free) qHTS assay (AID 1645840)). Details: P450-Glo CYP2D6 enzyme, luciferin luminescence, 1 h; series mostly up to 57.4 µM.
Sequence of Cytochrome P450 2D6 (Homo sapiens) (P10635 whole entry, looked up): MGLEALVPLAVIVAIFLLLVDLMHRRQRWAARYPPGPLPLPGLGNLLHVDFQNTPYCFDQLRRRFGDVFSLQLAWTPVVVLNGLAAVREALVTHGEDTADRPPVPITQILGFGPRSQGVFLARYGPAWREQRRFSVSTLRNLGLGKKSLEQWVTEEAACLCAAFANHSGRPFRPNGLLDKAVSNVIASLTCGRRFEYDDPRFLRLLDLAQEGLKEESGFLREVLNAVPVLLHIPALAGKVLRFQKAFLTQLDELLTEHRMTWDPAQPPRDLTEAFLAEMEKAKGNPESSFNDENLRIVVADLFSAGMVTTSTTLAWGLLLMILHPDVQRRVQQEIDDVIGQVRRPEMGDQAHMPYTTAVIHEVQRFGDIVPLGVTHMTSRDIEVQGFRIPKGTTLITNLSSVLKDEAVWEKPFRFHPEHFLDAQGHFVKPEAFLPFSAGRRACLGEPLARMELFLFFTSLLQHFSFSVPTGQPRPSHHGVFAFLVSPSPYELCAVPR
In short: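 P450-Glo luminescent screen: recombinant CYP2D6 enzyme–proluciferin substrate mix preincubated with compound 10 min at room temperature, then NADPH regeneration added for 1 h at room temperature. Detection reagent added for 20 min; luciferin light read as relative luminescence units.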
Also: nearly all actives have a fitted effect of over 55% in size.
Potency is read from the fitted curve at half-maximal effect.

SMILES | Potency
CCc1ccc(C2=CC(c3cccc(OC)c3OC)n3c(nc4ccccc43)N2)cc1 (stereo not given) | 16.9 µM (active)
CCc1ccc(S(=O)(=O)NCc2ccc3c(c2)CCN3C(=O)c2ccc(C)cc2)cc1 | 5.35 µM (active)
Cc1ccc(NC(=O)Cn2c(=O)n(CCC(=O)NCc3ccc4c(c3)OCO4)c(=O)c3sccc32)c(C)c1 | 1.69 µM (active)
O=C(CCCCCn1c(=O)c2sccc2n(CC(=O)Nc2cccc(Cl)c2)c1=O)NCc1ccc2c(c1)OCO2 | 0.0268 µM (active)
COc1ccc(C(=O)Oc2ccc(C(c3c(C)[nH][nH]c3=O)c3c(C)[nH][nH]c3=O)cc2OC)cc1 | inactive
Cc1cc(O)c(Cl)c(C)c1Cl | inactive
COc1ccc(C(=O)Oc2ccc(C(c3c(C)[nH][nH]c3=O)c3c(C)[nH][nH]c3=O)cc2)cc1 | inactive
COC(=O)c1c(SCC(=O)Nc2cc(C)cc(C)c2)[nH]c2ccccc2c1=O | inactive
COc1ccc(-n2nc3c(N4CCCC(C(=O)NCCc5ccccc5C)C4)nnc(C)c3c2C)cc1 (stereo not given) | 2.68 µM (active)
CC1=C(C(=O)Nc2ccc(CN)cc2)C(c2ccccc2Cl)N=C(Nc2nc3ccccc3o2)N1 (stereo not given) | 15.1 µM (active)
CCOc1ccc(-c2nonc2NC(=O)c2oc3c(C)c(C)ccc3c2C)cc1OCC | inactive
CC1=C(C(=O)Nc2ccccc2C)C(c2cccnc2)n2nc(SCc3ccccc3)nc2N1 (stereo not given) | inactive
Cc1cncn1CCc1nc2c3ccccc3nc(SCC(=O)Nc3cccc(Cl)c3)n2n1 | 0.674 µM (active)
CCOc1ccccc1NC(=O)Cn1c(=O)n(CCC(=O)NCc2ccc3c(c2)OCO3)c(=O)c2ccccc21 | 0.425 µM (active)
Clc1cccc(-n2ncc3c(NCCCn4ccnc4)ncnc32)c1 | 2.13 µM (active)
CC(C)OCc1cc(CN2CCN(c3cccc(C(F)(F)F)c3)CC2)c(O)c2ncccc12 | inactive
CC(NC(=O)C(=O)Nc1c2c(nn1-c1ccccc1)CSC2)c1ccccc1 (stereo not given) | inactive
CC(=O)c1ccc(N2CCN(c3ncnc4c3cnn4C)CC2)cc1 | inactive
COc1ccc(NC(=O)CSc2nc(-c3cccs3)cc(C(F)(F)F)n2)cc1OC | inactive
CCOc1ccc(CNC(=O)Cn2c(=O)c3cccn3c3ccc(F)cc32)cc1 | inactive

SMILES | Potency
COc1ccccc1OCCn1c(NC(=O)c2ccccc2Cl)nc2ccccc21 | inactive
CCc1ccc(-n2c(SCc3cccc(F)c3)nc3[nH]ncc3c2=O)cc1 | 12 µM (active)
Cc1ccc(NC(=O)Cn2cc(C(=O)c3ccco3)c3ccccc32)c(C)c1 | 6.74 µM (active)
CC(=O)c1ccc(NC(=O)C2CCN(c3nnc(C)c4c(C)n(-c5ccccc5)nc34)CC2)cc1 | 12 µM (active)
COc1ccc(NC(=O)c2nc(SCc3ccc(F)cc3)ncc2Cl)cc1 | inactive
CCc1ccc(-n2c(SCc3ccccc3C)nc3[nH]ncc3c2=O)cc1 | 9.52 µM (active)
COc1ccc(Cn2c(SCc3ccc(C(=O)NC4CCCC4)cc3)nc3ccncc32)cc1 | 6.01 µM (active)
CCOc1ccc(-c2cc(NC(=O)Nc3ccccc3Cl)c(C(=O)OC)s2)cc1 | inactive
CN(C)S(=O)(=O)n1cc(/C=C(\NC(=O)c2ccccc2)C(=O)NCCCn2ccnc2)c2ccccc21 | 0.0535 µM (active)
COc1ccc(NC(=O)C2CCCN(c3nnc(C)c4c(C)n(-c5ccccc5)nc34)C2)cc1Cl (stereo not given) | 16.9 µM (active)
O=C(CSc1nc2ccsc2c(=O)n1Cc1ccccc1F)NCc1ccccc1Cl | 2.68 µM (active)
Cc1ccc(-n2c(SCc3ccccc3C)nc3[nH]ncc3c2=O)cc1C | 12 µM (active)
CC1=C(C(=O)Nc2nnc(C)s2)C(c2ccccc2Cl)N=C(Nc2nc3ccccc3o2)N1 (stereo not given) | inactive
Cc1ccc([S+](=O)([O-])NC2CCC(C)(C)CC2)cc1 | inactive
O=C(O)C1CSC(C(=O)O)N1 (stereo not given) | inactive
CC1(C#N)CCN(c2c(C(=O)N3CCN(S(C)(=O)=O)CC3)cnc3ccc(F)cc23)CC1 | inactive
Cc1ccc(CNC(=O)C2CCN(S(=O)(=O)c3c(C)noc3/C=C/c3ccccc3F)CC2)o1 | inactive
CN(C)S(=O)(=O)c1ccc(S(=O)(=O)N(Cc2ccccc2Cl)C[C@@H]2CCCO2)cc1 | inactive
Cc1noc(/C=C/c2cccs2)c1S(=O)(=O)N1CCC(C(=O)NCc2ccc(Cl)cc2)CC1 | 2.39 µM (active)
O=c1cc2nc(-c3cccs3)nc(SCCOc3ccc(Cl)cc3)n2[nH]1 | inactive

Each compound was assayed against Cytochrome P450 2C9 (Homo sapiens) (UniProt P11712) (assay: Cytochrome P450 family 2 subfamily C member 9 (CYP2C9) small molecule antagonists: luciferase biochemical (cell-free) qHTS assay (AID 1645842)). Details: P450-Glo CYP2C9 enzyme assay, luciferin luminescence; series mostly up to 57.4 µM.
Sequence of Cytochrome P450 2C9 (Homo sapiens) (P11712 whole entry, looked up): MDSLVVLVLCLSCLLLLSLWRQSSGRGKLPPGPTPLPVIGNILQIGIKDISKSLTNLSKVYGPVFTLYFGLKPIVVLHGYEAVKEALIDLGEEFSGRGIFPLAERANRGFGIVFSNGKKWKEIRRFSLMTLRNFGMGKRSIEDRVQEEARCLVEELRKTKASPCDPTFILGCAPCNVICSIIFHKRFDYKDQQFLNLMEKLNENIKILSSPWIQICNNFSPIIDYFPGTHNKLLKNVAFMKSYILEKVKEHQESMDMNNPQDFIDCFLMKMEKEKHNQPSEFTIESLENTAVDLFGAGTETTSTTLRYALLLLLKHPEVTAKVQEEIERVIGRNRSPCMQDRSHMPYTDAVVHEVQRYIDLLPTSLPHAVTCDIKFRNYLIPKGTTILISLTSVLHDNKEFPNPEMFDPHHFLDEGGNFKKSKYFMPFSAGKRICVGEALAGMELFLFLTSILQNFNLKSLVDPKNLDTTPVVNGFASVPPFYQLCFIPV
In short: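 Luminescence, after 20 min with luciferin detection reagent, reflected CYP2C9 turnover during a 1 h NADPH-driven reaction at 37C. Enzyme-substrate mix contained 0.4% bovine serum albumin and was preincubated with compound 10 min at room temperature.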

SMILES | Potency
CCc1ccc(C2=CC(c3cccc(OC)c3OC)n3c(nc4ccccc43)N2)cc1 (stereo not given) | 3.79 µM (active)
CCc1ccc(S(=O)(=O)NCc2ccc3c(c2)CCN3C(=O)c2ccc(C)cc2)cc1 | 0.674 µM (active)
Cc1ccc(NC(=O)Cn2c(=O)n(CCC(=O)NCc3ccc4c(c3)OCO4)c(=O)c3sccc32)c(C)c1 | 2.13 µM (active)
O=C(CCCCCn1c(=O)c2sccc2n(CC(=O)Nc2cccc(Cl)c2)c1=O)NCc1ccc2c(c1)OCO2 | 0.239 µM (active)
COc1ccc(C(=O)Oc2ccc(C(c3c(C)[nH][nH]c3=O)c3c(C)[nH][nH]c3=O)cc2OC)cc1 | 3.38 µM (active)
Cc1cc(O)c(Cl)c(C)c1Cl | inactive
COc1ccc(C(=O)Oc2ccc(C(c3c(C)[nH][nH]c3=O)c3c(C)[nH][nH]c3=O)cc2)cc1 | 10.7 µM (active)
COC(=O)c1c(SCC(=O)Nc2cc(C)cc(C)c2)[nH]c2ccccc2c1=O | 21.3 µM (active)
COc1ccc(-n2nc3c(N4CCCC(C(=O)NCCc5ccccc5C)C4)nnc(C)c3c2C)cc1 (stereo not given) | 0.674 µM (active)
CC1=C(C(=O)Nc2ccc(CN)cc2)C(c2ccccc2Cl)N=C(Nc2nc3ccccc3o2)N1 (stereo not given) | 10.7 µM (active)
CCOc1ccc(-c2nonc2NC(=O)c2oc3c(C)c(C)ccc3c2C)cc1OCC | 0.379 µM (active)
CC1=C(C(=O)Nc2ccccc2C)C(c2cccnc2)n2nc(SCc3ccccc3)nc2N1 (stereo not given) | 2.39 µM (active)
Cc1cncn1CCc1nc2c3ccccc3nc(SCC(=O)Nc3cccc(Cl)c3)n2n1 | 0.425 µM (active)
CCOc1ccccc1NC(=O)Cn1c(=O)n(CCC(=O)NCc2ccc3c(c2)OCO3)c(=O)c2ccccc21 | 0.601 µM (active)
Clc1cccc(-n2ncc3c(NCCCn4ccnc4)ncnc32)c1 | 0.379 µM (active)
CC(C)OCc1cc(CN2CCN(c3cccc(C(F)(F)F)c3)CC2)c(O)c2ncccc12 | 12 µM (active)
CC(NC(=O)C(=O)Nc1c2c(nn1-c1ccccc1)CSC2)c1ccccc1 (stereo not given) | 3.38 µM (active)
CC(=O)c1ccc(N2CCN(c3ncnc4c3cnn4C)CC2)cc1 | inactive
COc1ccc(NC(=O)CSc2nc(-c3cccs3)cc(C(F)(F)F)n2)cc1OC | inactive
CCOc1ccc(CNC(=O)Cn2c(=O)c3cccn3c3ccc(F)cc32)cc1 | inactive

SMILES | Potency
COc1ccccc1OCCn1c(NC(=O)c2ccccc2Cl)nc2ccccc21 | 3.79 µM (active)
CCc1ccc(-n2c(SCc3cccc(F)c3)nc3[nH]ncc3c2=O)cc1 | 12 µM (active)
Cc1ccc(NC(=O)Cn2cc(C(=O)c3ccco3)c3ccccc32)c(C)c1 | 0.849 µM (active)
CC(=O)c1ccc(NC(=O)C2CCN(c3nnc(C)c4c(C)n(-c5ccccc5)nc34)CC2)cc1 | 7.56 µM (active)
COc1ccc(NC(=O)c2nc(SCc3ccc(F)cc3)ncc2Cl)cc1 | 3.38 µM (active)
CCc1ccc(-n2c(SCc3ccccc3C)nc3[nH]ncc3c2=O)cc1 | 19 µM (active)
COc1ccc(Cn2c(SCc3ccc(C(=O)NC4CCCC4)cc3)nc3ccncc32)cc1 | 0.674 µM (active)
CCOc1ccc(-c2cc(NC(=O)Nc3ccccc3Cl)c(C(=O)OC)s2)cc1 | 5.35 µM (active)
CN(C)S(=O)(=O)n1cc(/C=C(\NC(=O)c2ccccc2)C(=O)NCCCn2ccnc2)c2ccccc21 | 0.213 µM (active)
COc1ccc(NC(=O)C2CCCN(c3nnc(C)c4c(C)n(-c5ccccc5)nc34)C2)cc1Cl (stereo not given) | 5.35 µM (active)
O=C(CSc1nc2ccsc2c(=O)n1Cc1ccccc1F)NCc1ccccc1Cl | 1.51 µM (active)
Cc1ccc(-n2c(SCc3ccccc3C)nc3[nH]ncc3c2=O)cc1C | 21.3 µM (active)
CC1=C(C(=O)Nc2nnc(C)s2)C(c2ccccc2Cl)N=C(Nc2nc3ccccc3o2)N1 (stereo not given) | 9.52 µM (active)
Cc1ccc([S+](=O)([O-])NC2CCC(C)(C)CC2)cc1 | 2.13 µM (active)
O=C(O)C1CSC(C(=O)O)N1 (stereo not given) | inactive
CC1(C#N)CCN(c2c(C(=O)N3CCN(S(C)(=O)=O)CC3)cnc3ccc(F)cc23)CC1 | inactive
Cc1ccc(CNC(=O)C2CCN(S(=O)(=O)c3c(C)noc3/C=C/c3ccccc3F)CC2)o1 | inactive
CN(C)S(=O)(=O)c1ccc(S(=O)(=O)N(Cc2ccccc2Cl)C[C@@H]2CCCO2)cc1 | 9.52 µM (active)
Cc1noc(/C=C/c2cccs2)c1S(=O)(=O)N1CCC(C(=O)NCc2ccc(Cl)cc2)CC1 | 0.213 µM (active)
O=c1cc2nc(-c3cccs3)nc(SCCOc3ccc(Cl)cc3)n2[nH]1 | 19 µM (active)
